# In PubChem BioAssay (EPA / NIEHS):
# Where “and” joins values, the source holds several entries; their conditions need not be identical. Equal entries are not always repeated. Some compounds were tested as several samples or in several runs, with calls that do not always agree. Calls of active or inactive are those of the source. Rule for the calls: active = hit-call score of the fitted dose curve at least 0.9, where 1 is the maximum; inactive = score below 0.9.
# Read-out: Monokine induced gamma interferon (MIG), CXCL9 (gene 4283)
# Test: BSK_hDFCGF_MIG: BioMAP Diversity Plus: hDFCGF Assay for Monokine induced gamma interferon (MIG) Biomarker Activity (AID 2283063)
# Conditions: primary human foreskin fibroblasts; actives raise or lower the signal
# Protocol: BSK_hDFCGF is a cell-based, multiplexed-readout assay that uses foreskin fibroblast, a human skin primary cell, with measurements taken at 24 hours after chemical dosing in a 96-well plate.BSK_hDFCGF_MIG is an assay component measured in the BSK_hDFCGF assay. It measures MIG antibody related to regulation of gene expression using ELISA technology.Data from the assay component BSK_hDFCGF_MIG was analyzed into 1 assay endpoint. This assay endpoint, BSK_hDFCGF_MIG, was analyzed with bidirectional fitting relative to DMSO as the negative control and baseline of activity. Using a type of binding reporter, gain or loss-of-signal activity can be used to understand changes in the signaling as they relate to the gene CXCL9. Furthermore, this assay endpoint can be referred to as a primary readout, because this assay has produced multiple assay endpoints where this one serves a signaling function. To generalize the intended target to other relatable targets, this assay endpoint is annotated to the cytokine intended target family, where the subfamily is chemotactic factor.
# The levels of cell surface (or secreted, indicated by the prefix "s") biomarker endpoints were measured by ELISA. Overt cytotoxicity to cells in confluent adherent cultures (all systems other than the BT system) was assessed by measuring total protein levels using sulforhodamine B (SRB) staining in parallel cultures at the time of biomarker measurements, indicated as SRB endpoints. For proliferation assays for adherent cell types, individual cell types are cultured at sub-confluence and relative cell numbers quantified by SRB staining at time points optimized for each system (48 h: 3C and CASM3C systems; 72 h: BT and HDF3CGF systems; 96 h: SAg system). SRB was performed by staining cells with 0.1% SRB after fixation with 10% TCA and reading wells at 560 nm.Viability and proliferation of PBMC (T cells) was quantified by Alamar Blue reduction for the SAg and BT systems. For PBMC viability (referred to as PBMC Cytotoxicity within the assay endpoint names), cells were plated (75,000/well in a 96-well plate) and then chemical samples added for 1 h before addition of activators, SEB and TSST-1 (20 ng/mL final concentration each). Cells were incubated for 90 h. Then, Alamar Blue (20 uL/well) (Invitrogen, Cat DAL1100) was added for 6 h, and the plates were read with a fluorescence microplate reader at 546/580 nm (excitation/emission). For PBMC proliferation, cells were plated and activated as above but incubated for only 16 h prior to addition of Alamar Blue. Plates were read after 6 h.
Compound,outcome,AC50
CCOP(=O)(NC(C)C)Oc1ccc(SC)c(C)c1 (stereo not given),inactive,
CC(C)N(C(=O)SCC(Cl)=C(Cl)Cl)C(C)C,,33.8 µM (active)
Cc1nn(-c2cc(NS(C)(=O)=O)c(Cl)cc2Cl)c(=O)n1C(F)F,inactive,
O=[N+]([O-])c1cc(C(F)(F)F)c(Cl)c([N+](=O)[O-])c1Nc1ncc(C(F)(F)F)cc1Cl,,1.32 µM (active) and 8.98 µM (active)
CC(C)=CC1C(C(=O)OCN2C(=O)C3=C(CCCC3)C2=O)C1(C)C (stereo not given),,33.5 µM (active)
CC1=NNC(=O)N(/N=C/c2cccnc2)C1,inactive,
CCCCN(CC)c1c([N+](=O)[O-])cc(C(F)(F)F)cc1[N+](=O)[O-],inactive,
CCCCOC(=O)c1ccccc1C(=O)O,inactive,
S=C1NCCN1,inactive,
C[Si](Cn1cncn1)(c1ccc(F)cc1)c1ccc(F)cc1,inactive,
CCOP(=S)(OCC)SCCSCC,inactive,
CC1(C(=O)Nc2ccc(O)c(Cl)c2Cl)CCCCC1,inactive,
CNC(=O)Oc1cccc2c1OC(C)(C)O2,inactive,
COc1ccc(C(=CC(=O)N2CCOCC2)c2ccc(Cl)cc2)cc1OC,inactive,
Nc1nc(N)nc(NC2CC2)n1,inactive,
Cc1cc(C2CC2)nc(Nc2ccccc2)n1,inactive,
CCCCOC(=O)[C@@H](C)Oc1ccc(Oc2ccc(C#N)cc2F)cc1,inactive,
COP(=O)(NC(C)=O)SC (stereo not given),inactive,
CCNc1nc(Cl)nc(NC(C)(C)C#N)n1,inactive,
CCOP(=S)(Oc1cnc(C(C)(C)C)nc1)OC(C)C (stereo not given),,31.6 µM (active)

Compound,outcome,AC50
CC(C1CC1)C(O)(Cn1cncn1)c1ccc(Cl)cc1 (stereo not given),inactive,
COc1cccc(C(=O)NN(C(=O)c2cc(C)cc(C)c2)C(C)(C)C)c1C,inactive,
CN(C)[C@@H]1C(=O)C(C(N)=O)=C(O)[C@@]2(O)C(=O)C3=C(O)c4c(O)cccc4[C@@](C)(O)[C@H]3[C@H](O)[C@@H]12,inactive,31.6 µM (active)
CC(=NC#N)N(C)Cc1ccc(Cl)nc1,inactive,
CC(COc1ccc(Oc2ccccc2)cc1)Oc1ccccn1 (stereo not given),inactive,
COP(=O)(OC)C(O)C(Cl)(Cl)Cl (stereo not given),inactive,
CCC(=O)Nc1ccc(Cl)c(Cl)c1,inactive,
CCc1cnc(C2=NC(C)(C(C)C)C(=O)N2)c(C(=O)O)c1 (stereo not given),inactive,
CN(C)C(=O)Nc1cccc(C(F)(F)F)c1,inactive,
COP(=O)(OC)SCn1c(=O)oc2cc(Cl)cnc21,,19.3 µM (active)
CCC(=NOC/C=C/Cl)C1=C(O)CC(C2CCOCC2)CC1=O (stereo not given),inactive,
CN1COCN(Cc2cnc(Cl)s2)C1=N[N+](=O)[O-],inactive,
CSc1nc(NC(C)C)nc(NC(C)C)n1,inactive,
CCOC(=O)CC(SP(=O)(OC)OC)C(=O)OCC (stereo not given),inactive,
O=C(O)c1cc(Oc2ccc(C(F)(F)F)cc2Cl)ccc1[N+](=O)[O-],inactive,
CNC(=O)ON=C(C)SC,inactive,
CON=C(C(=O)OC)c1ccccc1CON=C(C)c1cccc(C(F)(F)F)c1,inactive,
CNC(=O)ON=C(SC)C(=O)N(C)C,inactive,
FC(F)C(F)(F)OCC(Cn1cncn1)c1ccc(Cl)cc1Cl (stereo not given),inactive,
